The results in this text go back to PubChem BioAssay (Tox21).

Molecules are shown by their SMILES. Results filed as inconclusive are left out. A call without a number means that no potency is given here. Unmarked numbers belong to inactive results. The source made the active and inactive calls. Calls come from the whole dose curve; as a rule, active = well fitted cell-killing curve with a large enough effect in the repeat runs; inconclusive = weak or mixed curves, or effect the other way; inactive = flat fitted curve, though single readings scatter.

This test is described as follows: Human pregnane X receptor (PXR) small molecule agonists, qHTS cell viability counter screen (AID 1346977). Note: nearly all actives have a fitted effect of over 50% in size. To be noted: PXR-Luc HepG2 viability, CellTiter-Fluor, 24 h; series mostly up to 92.4 µM. An excerpt:
U.S. Tox21 Program National Center for Advancing Translational Sciences [NCATS] NIH Chemical Genomics Center [NCGC] U.S. Environmental Protection Agency [EPA] National Institutes of Environmental Health Sciences [NIEHS] National Toxicology Program [NTP] U.S. Food and Drug Administration [FDA] Tox21 Assay Overview: The human pregnane X receptor (hPXR) regulates the expression of several drug metabolizing enzymes and induction of these proteins is a major mechanism for developing drug resistance in cancer. One such key enzyme catalyzing the drug metabolism is cytochrome P450 3A4 (CYP3A4). Changes in CYP3A4 expression affect drug metabolism, thereby reducing the therapeutic efficacy and altering toxicological response to a drug and which finally causes adverse drug interaction. To screen Tox21 libraries for compounds that activate hPXR-mediated CYP3A4 gene expression, PXR-Luc HepG2 cells were used. Also cytotoxicity of the compounds was tested in parallel by measuring the cell viability using CellTiter-Fluor assay system in the same wells.
Tox21 Assay Protocol Summary: PXR-Luc HepG2 cells were dispensed at 2,000 per well in 5uL of assay medium containing 5% charcoal-stripped FBS into white solid bottom 1536-well plates (Corning Life Sciences, Corning, NY) using a Multidrop Combi (Thermo Scientific, Waltham, MA) dispenser. The assay plates were incubated at 37 C and 5% CO2 for 5hr, and then 23nL of compounds dissolved in DMSO and positive control were transferred using a Pintool station (Wako, San Diego, CA). The assay plates were incubated at 37C and 5% CO2 for 24hr. For cytotoxicity read, after 23hr incubation at 37C, 1uL CellTiter-Fluor reagent (Promega Corporation, Madison, WI) was added to each well of the assay plates using Flying Reagent Dispenser (FRD, Aurora Discovery, San Diego, CA). After 1hr incubation at 37C and 5% CO2, the fluorescence signal was quantified using a ViewLux plate reader (PerkinElmer, Shelton, CT).
On to `CNC(=O)Oc1ccccc1C(C)C`, for which the Potency result was “inactive”.

In the case of `CCC(CC)(CNC(=O)CCCO)c1cccc(OC)c1`, the Potency result is “inactive”.

As for `CN(C)CCN(C)C`, the Potency entry is “inactive”.

On to `C1CN2CCC1CC2`, for which the Potency entry is “inactive”.

Consider `CC(C)(C)C(=O)C(Cl)Cl`, for which the Potency result was “inactive”.

As to `C=C(C)[C@H]1CN[C@H](C(=O)O)[C@H]1CC(=O)O`, the Potency entry was “inactive”.

Consider `NNCc1ccccc1`, for which the Potency result is “inactive”.

With `CCOC1Oc2ccc(OS(C)(=O)=O)cc2C1(C)C` (stereo not given), the Potency entry is “inactive”.

On to `CCc1ccc(C2CCNCC2)cc1`, for which the Potency result was “inactive”.

For `O=c1[nH]c2ccccc2n1C1CCNCC1`, the Potency entry is “inactive”.

`O=C(Cl)CCl`: the Potency result was “inactive”.

Consider `COc1ccccc1OC`, for which the Potency entry is “inactive”.

For the compound `CC(=NC#N)N(C)Cc1ccc(Cl)nc1`, the Potency entry is “inactive”.

With `CCCC[N+](=O)[O-]`, the Potency result was “inactive”.

As to `N[C@@H]1C[C@H]1c1ccccc1`, the Potency result is “inactive”.

On to `O=S1(=O)OCCO1`, for which the Potency result was “inactive”.

For the compound `CN(C)C1CCCCC1`, the Potency result is “inactive”.

`CCOC(=O)N(C)N=O`: the Potency result is “inactive”.

`COc1cccc(C=O)c1`: the Potency result was “inactive”.

With `CC(=O)OCC1=C(C(=O)O)N2C(=O)[C@@H](N)[C@H]2SC1`, the activity change, negative = cytotoxicity was 0.727% [at 19 µM].

Consider `N#CC(Br)(Br)C(N)=O`, for which the Potency result was “inactive”.

In the case of `Cc1cccc2sc3nncn3c12`, the Potency result is “inactive”.

`CCC(C)C(C)(COC(N)=O)COC(N)=O` (stereo not given): the Potency result was “inactive”.

`O=C(Cl)/C=C/C(=O)Cl`: the Potency entry was “inactive”.

For the compound `CS(=O)(=O)c1ccc(C(=O)C2C(=O)CCCC2=O)c(Cl)c1COCC(F)(F)F`, the Potency entry is “inactive”.

In the case of `C[C@@H](N)[C@@H](O)c1ccccc1`, the Potency entry is “inactive”.

Take `O=P(O)(O)c1ccccc1`: the Potency entry was “inactive”.

Take `O=P(O)(O)CN(CP(=O)(O)O)CP(=O)(O)O`: the Potency result is “inactive”.

Take `Cn1c(CCCC(=O)O)nc2cc(N(CCCl)CCCl)ccc21`: the Potency result was “inactive”.

As to `COc1ccc(C=O)cc1O`, the Potency entry was “inactive”.

In the case of `CC(C)(C)NC[C@H](O)c1ccc(O)cc1Cl`, the Potency result is “inactive”.

Take `CC(C)(C1CCC(O)CC1)C1CCC(O)CC1` (stereo not given): the Potency result is “inactive”.

Consider `CC[C@@H](CO)NC(=O)[C@@H]1C=C2c3cccc4c3c(cn4C)C[C@H]2N(C)C1`, for which the Potency entry is “inactive”.

Turning to `C=C1CC[C@@]2(O)[C@H]3Cc4ccc(O)c5c4[C@@]2(CCN3CC2CC2)[C@H]1O5`, the Potency entry was “inactive”.

Turning to `O=C(Cl)c1ccccc1`, the Potency entry is “inactive”.

Take `N[C@@H](Cc1ccc(Oc2cc(I)c(O)c(I)c2)c(I)c1)C(=O)O`: the Potency entry was “inactive”.

In the case of `CCOC(=O)CCl`, the Potency entry was “inactive”.

As for `OCC(Cl)CCl` (stereo not given), the Potency entry is “inactive”.

Regarding `COP(=O)(O)OC`, the Potency entry was “inactive”.

Regarding `CCOC(=O)C(Cl)Cc1cc(-n2nc(C)n(C(F)F)c2=O)c(F)cc1Cl` (stereo not given), the Potency entry was “inactive”.
